In paper PMC5540273 (PLoS ONE, 2017):
Several values for one entry are separate records, joined by “and”; a condition that tells them apart may be missing. Equal entries are not always repeated. Where two headings read alike, the source gives them in different places.

Columns and labels:
ERK4 = test system: T1, ERK4; conditions: concentration: 1 μM, replicates: in singlicate; n = 1
T1 construct: gene MAPK4

ERK5 = test system: T2, ERK5; conditions: concentration: 1 μM, replicates: in singlicate; n = 1
T2 construct: gene MAPK7

ERK8 = test system: T3, ERK8; conditions: concentration: 1 μM, replicates: in singlicate, n = 1
T3 construct: gene MAPK15

ERN1 = conditions: concentration: 1 μM, replicates: in singlicate; n = 1
FAK = test system: T4, FAK; conditions: concentration: 1 μM, replicates: in singlicate; n = 1
T4 construct: gene PTK2

FER = conditions: concentration: 1 μM, replicates: in singlicate, n = 1
FES = conditions: concentration: 1 μM, replicates: in singlicate, n = 1
FGFR1 = conditions: concentration: 1 μM, replicates: in singlicate; n = 1
FGFR2 = conditions: concentration: 1 μM, replicates: in singlicate; n = 1
FGFR3 = conditions: concentration: 1 μM, replicates: in singlicate, n = 1
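Further: KINOMEscan kinase panel screen.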

Structure (SMILES)	%Inh (ERK4) [%]	%Inh (ERK5) [%]	%Inh (ERK8) [%]	%Inh (ERN1) [%]	%Inh (FAK) [%]	%Inh (FER) [%]	%Inh (FES) [%]	%Inh (FGFR1) [%]	%Inh (FGFR2) [%]	%Inh (FGFR3) [%]	%Inh (ERK8; 1 µM)	%Inh (FER; 1 µM)	%Inh (FES; 1 µM)	%Inh (FGFR3; 1 µM)
Cc1ccc(O)cc1Nc1cc(C(F)(F)F)nc2ccc(-c3ccncc3)cc12 [GW630823]	5	9	7	0	3	1	6	0	4	0				
O=C(CCO)NCCn1ccc2ncnc(Nc3ccc(Oc4cccc(C(F)(F)F)c4)c(Cl)c3)c21	0	5	0	0	0	0	0	0	0	0				
Nc1nc(-c2ccc3c(N)n[nH]c3c2)cc(N2CCC[C@@H](C(=O)Nc3ccccc3)C2)n1.O=C(O)C(F)(F)F.O=C(O)C(F)(F)F [GSK2288359]	16	0	0	23	0	0	0	0	0	7				
COc1ccc(-c2nc3n(c2-c2ccncc2)CCC3)cc1 [SKF-104493]	0	0		0	0			0	0		6% and 11%	0% and 33%	10% and 0%	0% and 9%
